Screens (PubChem)
The list is a sample of the results.
aSyn 5UTR act: Activators via SNCA 5'UTR binding, MLPCN; alpha-synuclein 5'UTR reporter, activators screen; activity score, % (tested at 7.5 µM), hits read low; 7.1% of 300,000 active; AID 1814; in the data active = activity score below about -60%
Active calls of the source: *.

SMILES	aSyn 5UTR act
O=C(NCc1ccccc1)C(=O)NCC1COc2ccccc2O1 (centres undefined)	-145*
CC(C)C[C@@H](CSc1ccc(Br)cc1)N1CCN(C)CCC1=O	-141*
COc1cc(-c2noc(C)c2C#Cc2ccc(N)cc2)cc(OC)c1OC	88
CC(=O)Nc1cccc(C(=O)/C=C/c2ccc(/C=C/C(=O)c3cccc(NC(C)=O)c3)cc2)c1	-129*
COc1ccc(/C=N\NC(=O)c2c(C)nc3ccc(Br)cn23)cc1	51
Cc1ccc(S(=O)(=O)/N=C(/NNC(=O)c2cccc(Cl)c2)c2ccccc2)cc1	-101*
CC(C)(C)c1ccc(C(=O)NCCN2CCOCC2)cc1	-190*
CSc1ccc(C(=O)/C=C/c2ccc(N)cc2)cc1	-204*
CC1(C)CC(NC(=O)COc2ccccc2Cl)CC(C)(C)N1	-66*
O=C(/C=C/Nc1ccc(Br)cc1F)c1ccco1	57
O=C(Nc1ccc(N2CCCC2)cc1)c1ccccc1F	-80*
COc1ccc2c(c1)Cc1sc(NC(=O)c3cccnc3)nc1-2	-63*
Cc1ccc(NC(=O)CCSc2ccccn2)cc1	-145*
Fc1ccc(/C=C/c2nnc(-c3cccs3)o2)cc1	-129*
C/C(=N\NC(=O)c1c(Cl)cnn1C)c1cccc(NC(=O)c2ccc(C)cc2)c1	-72*
Cc1ccccc1Nc1nn2c(=O)c3ccccc3nc2s1	-155*
Cc1ccccc1OCc1n(CC(=O)OC2CC(C)CCC2C(C)C)c2ccccc2[n+]1C (centres undefined)	85
O=c1cc2oc3cc(O)c(O)cc3c(-c3ccccc3[N+](=O)[O-])c-2cc1O	71
CCCn1c(CN2CCN(C(=O)OCC)CC2)nc2cc(NC(=O)C(C)C)ccc21	-70*
Cc1ccc(C(=O)N/C(N)=N/c2nc3ccccc3o2)cc1	-114*
COC(=O)C1=C(C)NC(C)=C(C(=O)OCC(C)C)C1c1ccccc1[N+](=O)[O-] (centres undefined)	71
COc1ccc(OC)c(NC(=O)c2[nH]c(C)c(C(C)=O)c2C)c1	-85*
O=C(CNC(=O)c1ccccc1Br)N/N=C/c1cc(Br)ccc1O	70
Cc1ccc(C(=O)NCCc2nnc(SCC(=O)Nc3nc(-c4ccccc4)cs3)n2C)cc1	-65*
COCCCNC(=S)NNC(=S)Nc1ccc(F)cc1F	-106*
SMILES	aSyn 5UTR act
O=C(c1ccccc1)n1c(=S)nc2ccccn21	-124*
COc1ccc(/C=N/NC(=O)c2cc3c(OC)ccc(OC)c3[nH]2)cc1O	68
Cc1ccc2nc(N(CCCN(C)C)C(=O)c3ccc4ncsc4c3)sc2c1	-84*
FC(F)(F)c1ccccc1/C=N/N1CCN(Cc2ccccc2)CC1	-72*
O=C(Cn1cnc2c(oc3ccccc32)c1=O)c1ccccc1	-106*
CNC(=O)c1ccc(-c2cc(C(F)(F)F)nn2C)s1	-142*
COc1cc(C2=NOC(C(=O)Nc3ccc4c(c3)OCO4)C2)cc(OC)c1OC (centres undefined)	-64*
CCOc1ccc(C(=O)Nc2ccccc2C(=O)O)cc1	-89*
COc1ccc(-c2nc(-c3ccc(O)cc3O)cs2)cc1OC	-94*
CCOC(=O)c1ccc(NC(=O)C2CCCO2)cc1 (centres undefined)	-99*
CCOC(=O)COn1c(=O)c(-c2ccc(C)cc2)[n+]([O-])c2ccccc21	-136*
COc1ccc(-c2csc(NC3=NCCCCC3)n2)cc1	-91*
Cc1ccc(-c2cc(C(=O)NCc3ccco3)c3ccccc3n2)s1	-65*
c1ccc(CSc2nnc(-c3cccs3)o2)cc1	-170*
N/C(=N\OC(=O)CSc1ccccc1)c1ccccn1	-88*
CC(C)c1ccc(N=C2NN=C(c3cccs3)CS2)cc1	-145*
COC(=O)c1sccc1NC(=O)/C=C/c1c(Cl)cccc1Cl	-139*
CNc1nc(-c2ccc3c(c2)CCN3C(=O)c2ccccc2C)cs1	-88*
c1ccc(-c2noc(C3CCCCC3)n2)nc1	-82*
Cc1sc(NC(=O)c2ccco2)nc1-c1ccc2c(c1)CC(C)N2C(=O)C1CC1 (centres undefined)	-106*
NS(=O)(=O)c1cc(C(=O)Nc2ccc3c(c2)CCC3)ccc1Cl	-153*
COc1cccc(NC(=O)C2CCN(S(=O)(=O)c3ccc4c(c3)NC(=O)C(C)S4)CC2)c1 (centres undefined)	-68*
c1ccc(CCc2nc3ccccc3[nH]2)cc1	-120*
COc1cccc(N2CCN(C(=O)c3ccc(CS(=O)c4ccccc4Cl)o3)CC2)c1 (centres undefined)	110
CC(C)(C)C1(C)OC(=O)C(=Cc2ccc(OCC(=O)Nc3ccccc3)cc2)C(=O)O1 (centres undefined)	-84*
SMILES	aSyn 5UTR act
Nc1c(C(=O)c2ccco2)oc2ccccc12	-113*
CC(=O)N(c1ccccc1)c1nnc(-c2cnc(C)cn2)s1	-83*
C=CCSc1nncn1/N=C/c1ccc(OC)cc1	-99*
O=Cc1cc2ccccc2nc1SCc1ccc(Cl)cc1	95
CCN(CC)c1ccc(NC(=O)c2cccnc2)cc1	-67*
COc1ccc(NC(=O)c2cccs2)cc1O	-135*
COc1cccc(Nc2ncnc3sc(C)cc23)c1	-126*
COc1ccccc1-c1cnn2c(NC3CCCC3)cc(C)nc12	-182*
C/C(=N\NC(=O)c1ccncc1)c1cccc(NC(=O)c2ccc(C(C)(C)C)cc2)c1	-123*
Cc1ccc(CNc2ccc(Cl)cc2[N+](=O)[O-])cc1	-76*
Cc1ccc2nc(-c3cccc(NC(=O)c4ccco4)c3)[nH]c2c1	-121*
CC(=O)Nc1cccc(C(=O)/C=C/c2ccc(N(C)C)cc2)c1	-71*
CC(C)c1ccc(/C=C/C(=O)NC(=S)Nc2ccc(CN3CCOCC3)cc2)cc1	-130*
CCCCSc1nsc(NC(C)=O)n1	-135*
Cc1ccc(Nc2nc(-c3sc(N)nc3C)cs2)cc1	-134*
Cc1ccc(C(=O)c2oc3ccccc3c2N)cc1	-66*
COc1ccccc1-c1nnc2n1N=C(c1ccc(O)c(O)c1)CS2	97
O=C(O)C(=O)/C(=C\c1cccc(Cl)c1)c1ccc2ccccc2n1	-80*
CCc1cc(C(=O)COc2ccc(F)cc2)c(O)cc1O	-104*
CCOC(=O)/C(C#N)=C/c1cc(C)n(-c2ccc(C)cc2)c1C	-130*
Cc1ccc(/C=C2\SC(N3CCCCC3)=NC2=O)cc1	-176*
Oc1ccc(-c2[nH]ncc2-c2ccc(Cl)cc2)c(O)c1	-62*
O=C(OCc1nc2ccccc2s1)c1cnccn1	-134*
COCCNC(=O)COc1ccc(Br)cc1Cl	-68*
COc1cc(Cl)ccc1OCc1cc(C(=O)N2CCCC(OC)C2)no1 (centres undefined)	-148*
SMILES	aSyn 5UTR act
Cc1ccc(NC(=O)Nc2cnccn2)cc1Cl	-74*
Cc1ccc(N(CC(=O)Nc2ccc(-c3nc4ccc(C)cc4s3)cc2)S(C)(=O)=O)cc1	-203*
CCCc1ccc(Oc2cc(Cl)nc(N)n2)cc1	-149*
O=C(Nc1ccc(OCc2ccccc2Cl)cc1)c1cccnc1	90
O=C(NCCCc1ccccc1)c1cnc2n(c1=O)CCS2	-125*
c1ccc2c(CCNc3ncnc4nc[nH]c34)cccc2c1	-92*
NC(=O)c1c(NC(=O)c2ccccc2)sc2c1CCC2	-122*
COc1cc(/C=N/NC(=S)Nc2cccc(C(=O)O)c2)ccc1O	70
Cc1ccc(NC(=O)CCC(=O)c2cccs2)c(O)c1	-80*
Cn1nccc1C(=O)Nc1ccc(Cl)cc1	-63*
Cc1ccc(NC2=C/C(=N/S(=O)(=O)c3cccs3)c3ccccc3C2=O)cc1C	-155*
COc1ccc(C2C(=O)c3ccccc3C2=O)cc1	-83*
